DT40 TDP1 CPT: growth inhibition of DT40 Tdp1-/-;hTDP1 cells with camptothecin (screen for TDP1 inhibitors). 12% of 420,000 active. Potency, µM (titrated, usually from 46.2 µM), without a hit: at the highest dose activity change, negative = growth inhibition, actives largely listed as inhibitors. chicken DT40 Tdp1-/-;hTDP1 cells + 20 nM CPT, ATP luminescence, 48 h. AID 686979; note: potency is the fitted concentration of half-maximal effect; nearly all actives have a fitted effect of over 55% in size
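Chicken DT40 Tdp1-/- cells stably complemented with human TDP1 were seeded at 400 cells/well in medium containing 20 nM camptothecin, exposed to pin-transferred compounds, and grown at 37 °C for at least 48 hr. Viability was read as ATP luminescence.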
TDP1 cell noCPT: qHTS for Inhibitors of human tyrosyl-DNA phosphodiesterase 1 (TDP1): qHTS in cells in absence of CPT; DT40 Tdp1-/- hTDP1 cells, no CPT, ATP luminescence, 48 h; 15% of 420,000 active; AID 686978, 2013; Potency, µM (highest dose often 46.2 µM), inactives show top-dose activity change, negative = growth inhibition, actives largely listed as inhibitors; note: potency is the fitted concentration of half-maximal effect; nearly all actives have a fitted effect of over 55% in size
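No-CPT arm: Tdp1-/-;hTDP1 DT40 cells (400/well) plus compounds, incubated ≥48 hr at 37 °C. Readout CellTiter-Glo luminescence.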
HT1080-NT tox: kills 2HG-producing HT-1080-NT fibrosarcoma cells. HT-1080-NT fibrosarcoma viability, CellTiter-Glo ATP luminescence, 48 h. Potency, µM (top dose mostly 46.1 µM), for the others: at the top dose activity, negative = less viability, usual class: cytotoxic. 1.6% of 360,000 active. AID 686970;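 note: NT is the 2HG producing partner of a matched IDH1 knockdown line; potency is the fitted concentration of half-maximal effect; 0% = DMSO-treated cells and -100% = media-only wells without cells; nearly all actives have a fitted effect of over 55% in size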
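Toxicity toward the 2HG-producing NT line was scored as %Activity, normalised to DMSO and no-cell wells, from CellTiter-Glo luminescence after 48 hours' treatment.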
IL-1B inflam inh: inflammasome signaling inhibition, IL-1 beta readout; THP-1 LPS/ATP IL-1B secretion, AlphaLISA, 16 h; active compounds read low; activity change, % at 57.5 µM; 4.7% of 360,000 active; in the data active = activity change below about -50%; inconclusive = mostly about -30% to -49%
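Secreted IL-1B measured by AlphaLISA bead assay after 16 h compound exposure of THP-1 cells; compounds (final up to 57.5 uM) added 1 h before LPS (250 ng/mL) and ATP (1.25 mM) stimulation; lower signal means less secretion.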
HT1080 IDH1KD tx: kills HT-1080 cells with IDH1 knockdown. Potency, µM (highest dose often 46.1 µM), inactives show top-dose activity, negative = toxicity, actives largely listed as cytotoxic. 2% of 360,000 active. AID 686971. HT-1080 IDH1 knockdown viability, ATP luminescence, 48 h;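 note: potency is the fitted concentration of half-maximal effect; 0% = DMSO wells and -100% = cell-free medium wells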
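HT-1080-IDH1KD cells (IDH1 knocked down), 750/well in RPMI with 5% FBS, treated with compound 48 h at 37 degrees C. Viability by CellTiter-Glo luminescence, normalised to DMSO and no-cell wells; concentration-response curves classed.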
* = called active by the depositor; ? = inconclusive; nt = no result shown. Sampled rows, rich in hits. Any-hit rate of the full collection: about 19%. Unless noted, calls come from the whole dose curve; as a rule, active = well fitted curve in the direction sought with a large enough effect; inconclusive = small, poorly fitted or top-dose-only effect, or another doubt; inactive = no such curve, though single readings can be large; an effect the other way counts as inactive or inconclusive. Unless noted, % is set by controls: 0 for no effect and ±100 for the full control effect.

SMILES	DT40 TDP1 CPT	TDP1 cell noCPT	HT1080-NT tox	IL-1B inflam inh	HT1080 IDH1KD tx
Cc1cccc(NC(=S)N(CCN2CCOCC2)Cc2cc3cc4c(cc3[nH]c2=O)OCCO4)c1	?	16µM*	-5%	-28	-12%
Cc1cc(C)cc(OCC(=O)Nc2nc3c(s2)CC(C(C)(C)C)CC3)c1 (stereo not drawn)	18µM*	23µM*	nt	nt	nt
CCS(=O)(=O)c1ncc(Cl)c(C(=O)Nc2ccc(S(=O)(=O)N3CCCC(C)C3)cc2)n1 (stereo not drawn)	0.92µM*	2.3µM*	2.6µM*	-104*	4.6µM*
O=C(Oc1ccccc1F)c1nc(SCc2ccccc2F)ncc1Cl	-7%	-8%	nt	nt	nt
CCCCC(OC(=O)c1ccco1)C(=O)NCc1ccc(C)cc1 (stereo not drawn)	4%	-14%	5%	-2	14%
O=C(c1cccs1)c1cn(CC(=O)N2CCc3ccccc3C2)c2ccccc12	23µM*	?	-17%	-9	?
CC1CCCCN1C(=O)c1cc(S(=O)(=O)N2CCCCC2)c[nH]1 (stereo not drawn)	-20%	?	19%	11	-1%
O=C1CCCN1c1ccc(S(=O)(=O)Oc2ccc(Cl)cc2)cc1[N+](=O)[O-]	21µM*	21µM*	-15%	-6	-15%
Cc1ccc(CNC(=O)CN2C(=O)C3CCCCN3c3ccc(C(=O)N(C)C)cc32)cc1 (stereo not drawn)	-6%	-24%	nt	nt	nt
O=C(Nc1ccc(Cl)cc1)c1csc([C@@H]2O[C@H](CO)[C@@H](O)[C@H]2O)n1	?	?	?	17	1%
COc1ccccc1C(=O)NNC(=O)C(=O)NC1CCCCC1	21µM*	?	-17%	13	-14%
CN1CCN(C2CN(Cc3cn(Cc4ccc(Cl)cc4)nn3)S(=O)(=O)C2)CC1 (stereo not drawn)	-14%	-20%	10%	61	4%
OCC1(Cc2ccc(F)cc2F)CCCN(CCCc2ccccc2)C1 (stereo not drawn)	?	15µM*	-2%	-55*	-7%
Cc1noc(C)c1C(=O)N1CCC2(CCCN(c3ncccn3)C2)CC1	-18%	-10%	nt	nt	nt
O=C(CCCc1ccccc1)Nc1ccnn1C1CCN(Cc2ccccc2F)CC1	23µM*	21µM*	1%	-19	5%
COc1cc(/C=N/Nc2nc(C)cc(C)n2)ccc1OC(=O)c1ccco1	-24%	-14%	6%	34	14%
CCOc1cc(C(=S)N2CCCCC2)ccc1OS(=O)(=O)c1ccc(Cl)cc1	16µM*	23µM*	-25%	-8	-6%
CCCOc1cccc(C(=O)Nc2cc(-c3ccccc3)no2)c1	12µM*	?	nt	nt	nt
COc1cc(/C=C2/C(=O)NN(c3cccc(F)c3)C2=O)ccc1OC(=O)c1ccco1	?	16µM*	-6%	-8	1%
CC(=O)c1ccc(S(=O)(=O)Nc2ccc(C(=O)NCC(c3ccco3)N3CCCC3)cc2)cc1 (stereo not drawn)	1%	-1%	1%	-9	-2%
CCOC(=O)c1cnc(-n2nc(C)cc2C)nc1Nc1ccc(C)cc1	4.6µM*	5.2µM*	7%	0	2%
Cc1ccc2[nH]c3c(Cl)ncnc3c2c1	18%	-17%	?	nt	?
CCC(CC)C(=O)N(C)c1c(C)nc2c(OCCOc3ccccc3)cccn12	23µM*	13µM*	-5%	0	7%
COc1ccc(CNC(=O)C(=O)c2cn(CC(=O)N3CCCC3)c3ccccc23)cc1	-5%	-9%	-3%	0	-15%
Cc1cccc(-n2ccnc2SCC(=O)N2CCCc3ccccc32)c1C	18µM*	21µM*	-11%	-21	-18%
Cc1c(F)cccc1NC(=O)CCCCCC1NC(=O)NC1C (stereo not drawn)	1%	-19%	5%	-97*	2%
Cc1ccc(C)c(Cn2c(C(C)NC(=O)c3ccccc3)nc3ccccc32)c1 (stereo not drawn)	?	21µM*	nt	nt	nt
CCCNC(=O)CCCN1C(=O)CCn2nc(-c3cccn3C)cc21	6%	10%	nt	nt	nt
NC(=O)CSC1=Nc2ccccc2C2=NC(CC(=O)NCc3cccs3)C(=O)N12 (stereo not drawn)	-8%	-5%	-5%	23	1%
